This note sets out measurements from PubChem BioAssay AID743402 (Broad Institute, 2014).

SMILES strings stand for the structures. Out of some 1,200 compounds screened, about 140 (12%) were called active. These entries were drawn from the full list. A number with no mark means an inactive call.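 How the source made its calls: active means fitted curve falls past -35% activity change at a dose under twice the top valid dose, in every replicate test; inconclusive means replicate tests disagree on the call; inactive means the rest, including activity in the opposite direction.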

A short description of this assay: CFTR-F508del correctors, dose response, FRT cells, YFP quenching, cherry-pick (AID 743402).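 Further: compounds act as correctors raising surface CFTR-F508del before acute activation.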 The settings on record: FRT CFTR-F508del YFP iodide quenching, 24 h, channel opened with forskolin and a potentiator; series mostly up to 26 µM.
Consider `Cc1ccc(C)c(C2NC(=O)c3ccccc3N2)c1` (stereo not drawn), for which the activity change, negative = more quenching (active) entry is “inactive”.
Regarding `COC(=O)CSC1=C(C#N)C(c2ccc(C)o2)CC(=O)N1` (stereo not drawn), the activity change, negative = more quenching (active) entry was “inactive”.
The entry for `COc1ccccc1CNC(=O)Nc1nc(C(N)Cc2ccc(Cl)cc2)cs1` (stereo not drawn) is “inactive”; for `CN(C)CCCN(C(=O)c1ccco1)c1nc(-c2ccc(Cl)cc2)cs1` it is “inactive”.
Turning to `O=C(CCc1ccccc1)NCC(c1ccco1)N1CCc2ccccc21` (stereo not drawn), the activity change, negative = more quenching (active) result is “inactive”.
For the compound `CCOC(=O)c1oc2ccc(S(=O)(=O)n3nc(-c4ccccc4)cc3N)cc2c1C`, the activity change, negative = more quenching (active) result was “inactive”.
To `Cc1ccc(C(=O)N/N=C/c2cc(Br)ccc2O)cn1` belongs “inactive”.
For the compound `Cc1ccc(-c2ccc3c(c2)O[C@H](CN(C)Cc2ccccn2)[C@@H](C)CN([C@@H](C)CO)S3(=O)=O)cc1`, the activity change, negative = more quenching (active) result was “inactive”.
On to `O=[N+]([O-])c1ccc(N=Nc2c(Cl)cc(O)cc2Cl)cc1`, for which the activity change, negative = more quenching (active) entry is “inactive”.
Turning to `COc1ccc(OC)c2[nH]c(C(=O)N/N=C/c3ccccc3O)cc12`, the activity change, negative = more quenching (active) entry was “inactive”.
For the compound `Cc1ccc(-c2ccc3c(c2)O[C@@H](CN(C)Cc2ccccn2)[C@H](C)CN([C@H](C)CO)S3(=O)=O)cc1`, the activity change, negative = more quenching (active) entry was “inactive”.
To `Cn1c(C(=O)c2ccccc2[N+](=O)[O-])nc2ccccc21` belongs “inactive”.
Consider `Cc1cccc(N2CCN(S(=O)(=O)c3cc(-c4cc(C)no4)ccc3C)CC2C)c1` (stereo not drawn), for which the activity change, negative = more quenching (active) result was “inactive”.
As to `C[C@@H]1CN([C@H](C)CO)S(=O)(=O)c2ccc(-c3ccccc3)cc2O[C@H]1CN(C)Cc1ccccn1`, the activity change, negative = more quenching (active) result was “inactive”.
For `COc1ccc(-c2ccc3c(c2)[C@H]2[C@H](CCN2S(=O)(=O)c2ccc(OC)cc2)[C@@H](CO)N3)cc1`, the activity change, negative = more quenching (active) result is “inactive”.
For `O=C(C[C@@H]1CC[C@H]2[C@@H](COC[C@H](O)CN2Cc2ccc3c(c2)OCO3)O1)Nc1ccc(-c2ccccc2)cc1`, the activity change, negative = more quenching (active) was 21.4% [at 2.85 µM].
As to `COc1cc2c(-c3ccccc3)c(C)oc2cc1/C=N/NC(N)=S`, the activity change, negative = more quenching (active) result is “inactive”.
As for `Cc1ccc(/C=N/NC(=O)c2c(-c3ccccc3)noc2C)c(O)c1`, the activity change, negative = more quenching (active) result is “inactive”.
The entry for `CO/N=C\CC(=O)Nc1ccc(Cl)cc1Cl` is “inactive”; for `CCOc1cc(/C=N/NC(=O)N/N=C/c2ccc(O)c(OCC)c2)ccc1O` it is “inactive”.
With `COc1ccc(C2c3ccc4ccccc4c3Oc3ncn(CCCO)c(=N)c32)cc1OC` (stereo not drawn), the activity change, negative = more quenching (active) result is “inactive”.
Consider `CCOC(=O)c1c(NC(=O)C(=O)N/N=C/c2ccccc2O)sc2c1CCCCC2`, for which the activity change, negative = more quenching (active) entry was “inactive”.
To `O=c1c2ccccc2oc2cc(-c3ccc4[nH]ccc4c3)ccc12` belongs “inactive”; to `O=C(NCCOc1ccccc1F)c1cc([N+](=O)[O-])ccc1N1CCOCC1`, “inactive”.
With `CCOc1ccc(C(=O)COC(=O)Cc2n[nH]c(=O)c3ccccc23)cc1`, the activity change, negative = more quenching (active) result was “inactive”.
On to `O=C1c2cccc3c(O)ccc(c23)C(=O)N1c1ccc(Cl)cc1`, for which the activity change, negative = more quenching (active) entry is “inactive”.
Consider `CCN1C(=O)c2cccc3c(S(=O)(=O)N(C(C)=O)c4ccc(OC(C)=O)cc4)ccc1c23`, for which the activity change, negative = more quenching (active) entry was “inactive”.
The entry for `C/C(=N\Nc1ncnc2sc(C)c(C)c12)c1ccccn1` is “inactive”; for `Cn1cccc1/C=C1\SC(=Nc2ccccc2)NC1=O` it is “inactive”.
To `CCc1cc(-c2nnn(CCC3COCCO3)c2CC)ccc1-c1cn(Cc2ccc3ccccc3c2)nn1` (stereo not drawn) belongs “inactive”; to `COc1cc(NC(=O)c2csc(N)n2)cc(C(=O)Nc2cccc(C(F)(F)F)c2)c1`, “inactive”.
Consider `O=C(C1CCCCC1)N1CC(=O)N2[C@@H](CO)[C@H](c3ccc(C#Cc4cccc(F)c4)cc3)[C@@H]2C1`, for which the activity change, negative = more quenching (active) entry was “inactive”.
Take `CC1=Nc2cc(C(=O)NCC3CCCO3)ccc2Sc2ccc(C)cc21` (stereo not drawn): the activity change, negative = more quenching (active) result is “inactive”.
As to `COc1ccccc1NC(=S)N(Cc1ccco1)Cc1cc2cc(C)cc(C)c2[nH]c1=O`, the activity change, negative = more quenching (active) entry is “inactive”.
The entry for `CC(=O)O[C@H]1C(=O)[C@]2(C)[C@H]([C@H](OC(=O)c3ccccc3)[C@]3(O)C[C@H](OC(=O)[C@H](O)[C@@H](NC(=O)c4ccccc4)c4ccccc4)C(C)=C1C3(C)C)[C@]1(OC(C)=O)CO[C@@H]1C[C@@H]2O` is “inactive”; for `COc1cc2c(cc1OC)C(C)N(C(=O)Nc1cc(C)cc(C)c1)CC2` (stereo not drawn) it is “inactive”; for `C=CCN1c2ccccc2[C@]23C[C@@H](C(=O)OC)N(C(=O)c4cccs4)C2=NC(C(=O)OC)=C(C(=O)OC)[C@H]13` it is “inactive”.
Consider `C[C@H]1CN([C@@H](C)CO)C(=O)Cc2cc(NC(=O)Nc3ccc(C(F)(F)F)cc3)ccc2O[C@H]1CN(C)S(=O)(=O)c1ccccc1`, for which the activity change, negative = more quenching (active) entry is “inactive”.
The entry for `O=C(N/N=C\c1c(O)ccc2ccccc12)c1cncc(Br)c1` is “inactive”; for `C[C@H]1CN([C@@H](C)CO)S(=O)(=O)c2ccc(C#Cc3ccc(F)cc3)cc2O[C@H]1CN(C)C(=O)NC1CCCC1` it is “inactive”; for `COc1ccc(OC)c(Nc2cc(C)nc3ccc(C)cc23)c1` it is “inactive”.
The entry for `C[C@H]1CN([C@@H](C)CO)S(=O)(=O)c2ccc(-c3ccc(C#N)cc3)cc2O[C@@H]1CN(C)Cc1ccccn1` is “inactive”; for `Oc1ccc2ccccc2c1C=NNc1ccccn1` it is “inactive”.
For the compound `Cc1cccc(Nc2nc(N)nc(-c3oc4ccccc4c3C)n2)c1`, the activity change, negative = more quenching (active) result was “inactive”.
To `CCOC(=O)c1ccc(Nc2sc(C(=O)c3cccc([N+](=O)[O-])c3)c(N)c2C#N)cc1` belongs “inactive”; to `CCc1ccc(-c2nc(C(N)=O)c3[nH]c(=O)n(-c4ccccc4OC)c3n2)cc1`, “inactive”.
Turning to `Nc1sc(-c2ccccc2)cc1-c1n[nH]c(=S)n1C1CCCCC1`, the activity change, negative = more quenching (active) entry is “inactive”.
`Cc1ccc(C)c(CSc2nc3[nH]ncc3c(=O)[nH]2)c1`: the activity change, negative = more quenching (active) entry was “inactive”.
